Records with an inconclusive call do not appear. Calls of active or inactive are those of the source. Calls follow the shape of the dose curve; as a rule, active = well fitted inhibition curve with a large enough effect; inconclusive = small, poorly fitted or top-dose-only effect; inactive = flat fitted curve, though single readings scatter.
Legend:
Experiment in all cases: qHTS profiling for inhibitors of Plasmodium falciparum proliferation (AID 504749); also: nearly all actives have a fitted effect of over 60% in size
Details in all cases: P. falciparum in erythrocytes, SYBR Green DNA, 72 h; series mostly up to 28.7 µM
CP325 = test system: CP325
In short: (§1)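 P. falciparum-infected erythrocytes (0.3% parasitemia, 2.5% hematocrit final) were exposed to compounds for 72 h at 37 C in 5% CO2, then lysed with SYBR Green buffer overnight at room temperature; parasite DNA fluorescence was normalized to artemisinin and DMSO controls.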

CP329 = test system: CP329
In short: as §1

CP335 = test system: CP335
In short: as §1

DFO2036 = test system: DFO2036
In short: as §1

DIV14 = test system: DIV14
In short: as §1

DIV17 = test system: DIV17
In short: as §1

DIV30 = test system: DIV30
In short: as §1

Dd2 = test system: Dd2
In short: as §1

ECU = test system: ECU
In short: as §1

FAB9 = test system: FAB9
In short: as §1

GB4 = test system: GB4
In short: as §1

HB3 = test system: HB3
In short: as §1

ICS = test system: ICS
In short: as §1

JCK = test system: JCK
In short: as §1

N140 = test system: N140
In short: as §1

P93_24 = test system: P93_24
In short: as §1

P94_40 = test system: P94_40
In short: as §1

PAD = test system: PAD
In short: as §1

PC15 = test system: PC15
In short: as §1

PC26 = test system: PC26
In short: as §1

Measured: Potency

O=C(NCCCN1CCOCC1)c1ccc(Cl)cc1
inactive: CP325 | CP329 | CP335 | DFO2036 | DIV14 | DIV17 | DIV30 | Dd2 | ECU | FAB9 | GB4 | HB3 | ICS | JCK | N140 | P93_24 | P94_40 | PAD | PC15 | PC26

CC(=O)Nc1ccc(C(=O)O)cc1
inactive: CP325 | CP329 | CP335 | DFO2036 | DIV14 | DIV17 | DIV30 | Dd2 | ECU | FAB9 | GB4 | HB3 | ICS | JCK | N140 | P93_24 | P94_40 | PAD | PC15 | PC26

O=S1(=O)OC(c2ccc(O)cc2)(c2ccc(O)cc2)c2ccccc21
inactive: CP325 | CP329 | CP335 | DFO2036 | DIV14 | DIV17 | DIV30 | Dd2 | ECU | FAB9 | GB4 | HB3 | ICS | JCK | N140 | P93_24 | P94_40 | PAD | PC15 | PC26

NNC(=O)CP(=O)(c1ccccc1)c1ccccc1
inactive: CP325 | CP329 | CP335 | DFO2036 | DIV14 | DIV17 | DIV30 | Dd2 | ECU | FAB9 | GB4 | HB3 | ICS | JCK | N140 | P93_24 | P94_40 | PAD | PC15 | PC26

CN1CCN(C(=O)C2CCCCC2)CC1
inactive: CP325 | CP329 | CP335 | DFO2036 | DIV14 | DIV17 | DIV30 | Dd2 | ECU | FAB9 | GB4 | HB3 | ICS | JCK | N140 | P93_24 | P94_40 | PAD | PC15 | PC26

O=C(O)c1ccccc1OP(=O)(O)O
inactive: CP325 | CP329 | CP335 | DFO2036 | DIV14 | DIV17 | DIV30 | Dd2 | ECU | FAB9 | GB4 | HB3 | ICS | JCK | N140 | P93_24 | P94_40 | PAD | PC15 | PC26

NS(=O)(=O)c1cc(-c2nn[nH]n2)c(NCc2cccs2)cc1Cl
inactive: CP325 | CP329 | CP335 | DFO2036 | DIV14 | DIV17 | DIV30 | Dd2 | ECU | FAB9 | GB4 | HB3 | ICS | JCK | N140 | P93_24 | P94_40 | PAD | PC15 | PC26

C[C@@H]1CCC[C@H](C)N1
inactive: CP325 | CP329 | CP335 | DFO2036 | DIV14 | DIV17 | DIV30 | Dd2 | ECU | FAB9 | GB4 | HB3 | ICS | JCK | N140 | P93_24 | P94_40 | PAD | PC15 | PC26

NCC1CCC(C(=O)Oc2ccc(CCC(=O)O)cc2)CC1 (stereo not given)
inactive: CP325 | CP329 | CP335 | DFO2036 | DIV14 | DIV17 | DIV30 | Dd2 | ECU | FAB9 | GB4 | HB3 | ICS | JCK | N140 | P93_24 | P94_40 | PAD | PC15 | PC26

CCc1cccc(CC)c1NC(=O)CN(CC(=O)O)CC(=O)O
inactive: CP325 | CP329 | CP335 | DFO2036 | DIV14 | DIV17 | DIV30 | Dd2 | ECU | FAB9 | GB4 | HB3 | ICS | JCK | N140 | P93_24 | P94_40 | PAD | PC15 | PC26

COc1ccc(C(=O)N2CCN(CC(=O)N3CCOCC3)CC2)cc1
inactive: CP325 | CP329 | CP335 | DFO2036 | DIV14 | DIV17 | DIV30 | Dd2 | ECU | FAB9 | GB4 | HB3 | ICS | JCK | N140 | P93_24 | P94_40 | PAD | PC15 | PC26

CCCCCC(N)=O
inactive: CP325 | CP329 | CP335 | DFO2036 | DIV14 | DIV17 | DIV30 | Dd2 | ECU | FAB9 | GB4 | HB3 | ICS | JCK | N140 | P93_24 | P94_40 | PAD | PC15 | PC26

CC(C)(C)C(=O)OCOC(=O)[C@@H]1N2C(=O)[C@@H](NC(=O)[C@H](N)c3ccccc3)[C@H]2SC1(C)C
inactive: CP325 | CP329 | CP335 | DFO2036 | DIV14 | DIV17 | DIV30 | Dd2 | ECU | FAB9 | GB4 | HB3 | ICS | JCK | N140 | P93_24 | P94_40 | PAD | PC15 | PC26

CCN(CC)C(=O)c1cccc(C)c1
inactive: CP325 | CP329 | CP335 | DFO2036 | DIV14 | DIV17 | DIV30 | Dd2 | ECU | FAB9 | GB4 | HB3 | ICS | JCK | N140 | P93_24 | P94_40 | PAD | PC15 | PC26

NNc1nnc(NN)c2ccccc12
inactive: CP325 | CP329 | CP335 | DFO2036 | DIV14 | DIV17 | DIV30 | Dd2 | ECU | FAB9 | GB4 | HB3 | ICS | JCK | N140 | P93_24 | P94_40 | PAD | PC15 | PC26

O=C(O)c1ccc(OCCCOc2ccc(C(=O)O)cc2)cc1
inactive: CP325 | CP329 | CP335 | DFO2036 | DIV14 | DIV17 | DIV30 | Dd2 | ECU | FAB9 | GB4 | HB3 | ICS | JCK | N140 | P93_24 | P94_40 | PAD | PC15 | PC26

c1ccc2[nH]ccc2c1
inactive: CP325 | CP329 | CP335 | DFO2036 | DIV14 | DIV17 | DIV30 | Dd2 | ECU | FAB9 | GB4 | HB3 | ICS | JCK | N140 | P93_24 | P94_40 | PAD | PC15 | PC26

From PubChem BioAssay (NCATS)
